SARS PLP yeast = blocks SARS-CoV papain-like protease in a yeast assay; S. cerevisiae expressing SARS-CoV PLpro, growth rescue; Potency, µM (titrated, usually from 32.9 µM), most hits filed as activators; 0.19% of 330,000 active; calls by dose curve; also: nearly all actives have a fitted effect of over 55% in size
NS1 function inh = blocks influenza NS1 protein function; Potency, µM (titrated, usually from 46.1 µM); 0.4% of 270,000 active; calls by dose curve; also: actives are rising curves; nearly all actives have a fitted effect of over 50% in size
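S. cerevisiae expressing influenza A NS1, grown in glucose, washed, then diluted 1:100 into pH 6.0 -URA galactose medium with 23 nl compound. Growth recovery read as OD600; NS1-free strain serves as control.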
Shiga inhibitor = blocks Shiga toxin action in Vero cells. 9.2% of 290,000 active. Vero cells, Shiga toxin protein synthesis inhibition reporter. AID 2315. inhibition, % at 38.7 µM; in the data active = inhibition mostly above about 28%, no sharp cut-off; inactive = mostly below about 43%
Pf growth 48h = P. falciparum growth inhibition at 48 hours (one generation) | AID 504832 | 5.9% of 310,000 active | Potency, µM (doses to about 28.7 µM), hits mostly inhibitors | P. falciparum luciferase growth in erythrocytes, 48 h
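First compound was added to culture medium, then infected red cells at 0.1% parasitemia and 2% hematocrit (final). After incubation at 37 C under 5% CO2, luciferase detection reagent was dispensed and light output recorded.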
Pf growth 96h = P. falciparum growth inhibition at 96 hours. P. falciparum luciferase reporter growth, 96 h. Potency, µM (titrated, usually from 28.7 µM), actives largely listed as inhibitors. 6.9% of 320,000 active
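Compounds incubated with erythrocytes infected by luciferase-expressing P. falciparum (2% hematocrit, 0.05% parasitemia final) for 96 hours, 37 C in 5% CO2. Growth inhibition scored as decreased luciferase luminescence.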
Cycloheximide cs = affects cycloheximide protein synthesis inhibition readout, counter-screen; 12% of 300,000 active; cell reporter, cycloheximide protein synthesis inhibition counterscreen; max response, %; in the data active = max response mostly above about 13%, no sharp cut-off; inactive = mostly below about 14%; also: read at 38.3 µM for the half of the compounds with a filed dose
Large screens that a line does not name were inactive. In the library only some 21% were active in any assay of this set; here they are far more common. Unless noted, calls follow the shape of the dose curve; as a rule, active = well fitted inhibition curve with a large enough effect; inconclusive = small, poorly fitted or top-dose-only effect, or another doubt; inactive = no such curve, though single readings can be large or run the other way.

C=CCn1c(SCC(C)=O)nc2scc(-c3ccc(C)o3)c2c1=O	Shiga inhibitor 18.6, Cycloheximide cs 20.1 (no result: SARS PLP yeast)
CC1CCCN(C(=O)CSc2nnc(-c3cccs3)o2)C1 (stereo not drawn)	Shiga inhibitor 63.9, Cycloheximide cs 39.0
COc1ccc(S(=O)(=O)N(CC(=O)NCc2ccncc2)c2cc(C)cc(C)c2)cc1OC	Pf growth 48h inconclusive
CCOc1ncccc1C(=O)Nc1cc2c(cc1Br)OCCO2	none (no result: NS1 function inh, Shiga inhibitor, Pf growth 48h, Pf growth 96h, Cycloheximide cs)
O=C1CC(c2ccccc2)Sc2nc3ccccc3n21 (stereo not drawn)	Shiga inhibitor 99, Cycloheximide cs 41 (no result: NS1 function inh)
O=C(NCc1ccc(F)c(F)c1)C1CCC(=O)N(CC2CCCCC2)C1 (stereo not drawn)	Pf growth 96h 13.1µM
CCCOc1cccc(-c2cc(C(=O)N/N=C/c3cccnc3)c3ccccc3n2)c1	Shiga inhibitor 76, Pf growth 48h inconclusive, Pf growth 96h inconclusive, Cycloheximide cs 30
O=C(Nc1ccc(S(=O)(=O)N2CCCc3ccccc32)cc1)C1CCCO1 (stereo not drawn)	Pf growth 48h inconclusive
Cc1ccsc1C(=O)N1CCCC(CO)(Cc2ccccc2)C1 (stereo not drawn)	Pf growth 96h inconclusive, Cycloheximide cs 22
Nc1ncnc(Sc2ccc(Cl)cc2)c1[N+](=O)[O-]	Pf growth 48h inconclusive
Cc1nc(CCNC(=O)CC2C(=O)NCCN2Cc2ccc(F)cc2)sc1C (stereo not drawn)	Pf growth 96h inconclusive
Cc1ccnc(Nc2nc(-c3ccc(O)cc3O)cs2)c1	Shiga inhibitor 22, Cycloheximide cs 25
CC(=O)Nc1ccc(-c2csc(Nc3ccccn3)n2)cc1	Shiga inhibitor 52, Cycloheximide cs 48
Cc1cc(C)c2ccc(=O)n(CC(=O)N/N=C/c3ccccc3Cl)c2n1	NS1 function inh inconclusive, Pf growth 48h 2.6µM
CCc1ccccc1N(CC(=O)NC(C)(C)CC)C(=O)CCC(=O)Nc1nccs1	Pf growth 48h inconclusive, Pf growth 96h inconclusive
O=C(O)C1(c2ccccc2)CCN(S(=O)(=O)c2ccc(F)c(F)c2)CC1	none
CCCN(C(=O)/C=C/c1ccc(S(=O)(=O)N(CC)CC)cc1)C1CCS(=O)(=O)C1 (stereo not drawn)	none (no result: NS1 function inh, Shiga inhibitor, Pf growth 48h, Pf growth 96h, Cycloheximide cs)
COc1ccc(NC(=O)CC2CC3CCC2C3)cn1 (stereo not drawn)	Cycloheximide cs 19.7
O=C(NNC(=S)NCc1ccccc1)c1cccnc1	Pf growth 48h inconclusive, Pf growth 96h 2.1µM
COc1cc(OC)cc(-c2cc(N)n(S(=O)(=O)Cc3ccccc3)n2)c1	Pf growth 96h 8.3µM (no result: Pf growth 48h)
Cc1cc(OCc2cc(C(=O)N(C)C3CCOC3)no2)cc(C)c1Cl (stereo not drawn)	Shiga inhibitor 78, Cycloheximide cs 49
Cc1cc(C)c(C)c(S(=O)(=O)NCc2ccncc2)c1C	Pf growth 96h inconclusive
O=[N+]([O-])c1ncccc1OCc1ccc(-c2ccccc2)cc1	Cycloheximide cs 18.7
CCCc1ccc(-c2ccc(C(=O)O)cc2)nc1	Shiga inhibitor 65, Cycloheximide cs 26
Cc1cc(C(=O)N/N=C/c2cc(Br)cc(Br)c2OC(=O)c2cccc(F)c2)n[nH]1	Pf growth 48h 12µM, Pf growth 96h inconclusive (no result: NS1 function inh)
Cc1ccc(C(=O)NC(=S)NCc2ccco2)cc1	Pf growth 96h inconclusive, Cycloheximide cs 35 (no result: NS1 function inh)
Cc1cccc(NC(=O)c2cccnc2)c1	none
O=C(Nc1ccc2c(c1)C(=O)OC2)c1ccccc1Cl	Cycloheximide cs 25.8
O=C(N/N=C/c1ccco1)c1cc(-c2ccccc2)nc2ccccc12	SARS PLP yeast inconclusive, Pf growth 96h inconclusive
CCN(CC)C(=O)C1CCCN(c2ncnc3c2cnn3-c2ccc(Cl)cc2)C1 (stereo not drawn)	Shiga inhibitor 62, Cycloheximide cs 23
CN(C)S(=O)(=O)c1ccc2[nH]cc(/C=C/c3nc4ccccc4c(=O)n3-c3ccccc3)c2c1	Pf growth 48h 9.3µM, Pf growth 96h inconclusive
O=C(c1cc2c(s1)-c1ccccc1OC2)N1CCc2ccccc2C1	Shiga inhibitor 56, Pf growth 96h inconclusive, Cycloheximide cs 87
COc1ccc(-c2noc(CCC(=O)Nc3cccc(C)c3)n2)cc1	Shiga inhibitor 100, Pf growth 96h inconclusive, Cycloheximide cs 27
